# This excerpt belongs to a sample that is enriched for the strongest signals.
# B1: PpFlo2 (Pichia pastoris) (protein)
# chain: MGSSHHHHHHSSGLVPRGSHMDDSGNGDNSDTAYGCDITTNAVDGFDATIYQYNANDLRLIRDPTFMSTGYLGRNVLNKISGVTVPGFNIWNPSSRTATVYGVKNVNYYNMVLELKGYFKADVSGDYKLTLSHIDDSSMLFFGKETAFKCCDAGSIPLNEAPTDYSLFTIKPSNQVNSEVISATQYLEAGKYYPVRIVFVNALERARFDFKLTIPSGAVLDDFQNYIYQFGDLDENSCHE
# Tests used:
# Experiment in all cases: glycan array binding signal (z-score within array); higher = stronger binding
# Settings in all cases: glycan notation: IUPAC condensed, linker removed
# [1] = target: GlcNAc(b1-3)Gal(b1-4)GlcNAc(b1-3)Gal(b1-4)GlcNAc(b1-2)Man(a1-3)[GlcNAc(b1-3)Gal(b1-4)GlcNAc(b1-3)Gal(b1-4)GlcNAc(b1-2)Man(a1-6)]Man(b1-4)GlcNAc(b1-4)[Fuc(a1-6)]GlcNAc
# Procedure, shortened: (§1)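 Glycan array data came from 3228 arrays in the Consortium for Functional Glycomics database, and only arrays with an available protein sequence were kept. Glycan names were put into IUPAC-condensed notation, and columns mapping to the same glycan were averaged. The binding signal is a within-array Z-score, averaged across arrays of one protein sequence run at different concentrations or buffers and across linkers. A negative Z-score can be read as non-binding.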
# [2] = target: GlcNAc(b1-3)Gal(b1-4)GlcNAc(b1-3)Gal(b1-4)GlcNAc(b1-3)Gal(b1-4)GlcNAc(b1-2)Man(a1-3)[GlcNAc(b1-3)Gal(b1-4)GlcNAc(b1-3)Gal(b1-4)GlcNAc(b1-3)Gal(b1-4)GlcNAc(b1-2)Man(a1-6)]Man(b1-4)GlcNAc(b1-4)GlcNAc
# Procedure, shortened: as §1
# [3] = target: GlcNAc(b1-3)Gal(b1-4)GlcNAc(b1-3)Gal(b1-4)GlcNAc(b1-3)Gal(b1-4)GlcNAc(b1-2)Man(a1-3)[GlcNAc(b1-3)Gal(b1-4)GlcNAc(b1-3)Gal(b1-4)GlcNAc(b1-3)Gal(b1-4)GlcNAc(b1-2)Man(a1-6)]Man(b1-4)GlcNAc(b1-4)[Fuc(a1-6)]GlcNAc
# Procedure, shortened: as §1
# [4] = target: GlcNAc(b1-3)Gal(b1-4)GlcNAc(b1-3)Gal(b1-4)GlcNAc(b1-3)Gal(b1-4)GlcNAc(b1-3)Gal(b1-4)GlcNAc(b1-2)Man(a1-3)[GlcNAc(b1-3)Gal(b1-4)GlcNAc(b1-3)Gal(b1-4)GlcNAc(b1-3)Gal(b1-4)GlcNAc(b1-3)Gal(b1-4)GlcNAc(b1-2)Man(a1-6)]Man(b1-4)GlcNAc(b1-4)GlcNAc
# Procedure, shortened: as §1
# [5] = target: GlcNAc(b1-3)Gal(b1-4)GlcNAc(b1-3)Gal(b1-4)GlcNAc(b1-3)Gal(b1-4)GlcNAc(b1-3)Gal(b1-4)GlcNAc(b1-2)Man(a1-3)[GlcNAc(b1-3)Gal(b1-4)GlcNAc(b1-3)Gal(b1-4)GlcNAc(b1-3)Gal(b1-4)GlcNAc(b1-3)Gal(b1-4)GlcNAc(b1-2)Man(a1-6)]Man(b1-4)GlcNAc(b1-4)[Fuc(a1-6)]GlcNAc
# Procedure, shortened: as §1
# [6] = target: GlcNAc(b1-3)Gal(b1-4)GlcNAc(b1-3)Gal(b1-4)GlcNAc(b1-3)Gal(b1-4)GlcNAc(b1-3)Gal(b1-4)GlcNAc(b1-2)[GlcNAc(b1-3)Gal(b1-4)GlcNAc(b1-3)Gal(b1-4)GlcNAc(b1-3)Gal(b1-4)GlcNAc(b1-3)Gal(b1-4)GlcNAc(b1-6)]Man(a1-6)[GlcNAc(b1-3)Gal(b1-4)GlcNAc(b1-3)Gal(b1-4)GlcNAc(b1-3)Gal(b1-4)GlcNAc(b1-3)Gal(b1-4)GlcNAc(b1-2)Man(a1-3)]Man(b1-4)GlcNAc(b1-4)[Fuc(a1-6)]GlcNAc
# Procedure, shortened: as §1
# [7] = target: GlcNAc(b1-3)Gal(b1-4)GlcNAc(b1-3)[GlcNAc(b1-3)Gal(b1-4)GlcNAc(b1-3)]GalNAc
# Procedure, shortened: as §1
# [8] = target: GlcNAc(b1-3)Gal(b1-4)GlcNAc(b1-6)[Gal(b1-3)]GalNAc
# Procedure, shortened: as §1
# [9] = target: GlcNAc(b1-4)Gal(b1-4)GlcNAc
# Procedure, shortened: as §1
# [10] = target: GlcNAc(b1-6)Gal(b1-4)GlcNAc
# Procedure, shortened: as §1
# GlcNAc(b1-6)GalNAc = target: GlcNAc(b1-6)GalNAc
# Procedure, shortened: as §1
# [11] = target: Man(a1-2)Man(a1-3)[Man(a1-6)]Man(a1-6)[Man(a1-2)Man(a1-3)]Man(b1-4)GlcNAc(b1-4)GlcNAc
# Procedure, shortened: as §1
# [12] = target: Man(a1-3)[Man(a1-6)]Man(b1-4)GlcNAc(b1-4)GlcNAc
# Procedure, shortened: as §1
# [13] = target: Man(a1-3)[Man(a1-6)]Man(b1-4)GlcNAc(b1-4)[Fuc(a1-6)]GlcNAc
# Procedure, shortened: as §1
# [14] = target: Neu5Ac(a2-3)Gal(b1-3)[Fuc(a1-4)]GlcNAc
# Procedure, shortened: as §1
# [15] = target: Neu5Ac(a2-3)Gal(b1-3)[GlcNAc(b1-6)]GalNAc
# Procedure, shortened: as §1
# [16] = target: Neu5Ac(a2-3)Gal(b1-4)GlcNAc(b1-2)Man(a1-3)[Neu5Ac(a2-3)Gal(b1-4)GlcNAc(b1-2)Man(a1-6)]Man(b1-4)GlcNAc(b1-4)[Fuc(a1-6)]GlcNAc
# Procedure, shortened: as §1
# [17] = target: Neu5Ac(a2-3)Gal(b1-4)GlcNAc(b1-2)[Neu5Ac(a2-3)Gal(b1-4)GlcNAc(b1-4)]Man(a1-3)[GlcNAc(b1-4)][Neu5Ac(a2-3)Gal(b1-4)GlcNAc(b1-4)Man(a1-6)]Man(b1-4)GlcNAc(b1-4)GlcNAc
# Procedure, shortened: as §1
# [18] = target: Neu5Ac(a2-3)Gal(b1-4)GlcNAc(b1-3)Gal(b1-4)GlcNAc
# Procedure, shortened: as §1
# [19] = target: Neu5Ac(a2-3)Gal(b1-4)GlcNAc(b1-3)Gal(b1-4)GlcNAc(b1-2)Man(a1-3)[Neu5Ac(a2-3)Gal(b1-4)GlcNAc(b1-3)Gal(b1-4)GlcNAc(b1-2)Man(a1-6)]Man(b1-4)GlcNAc(b1-4)GlcNAc
# Procedure, shortened: as §1
# [20] = target: Neu5Ac(a2-3)GalNAc(b1-4)GlcNAc
# Procedure, shortened: as §1
# [21] = target: Neu5Ac(a2-6)Gal(b1-4)GlcNAc(b1-2)Man(a1-3)Man(b1-4)GlcNAc(b1-4)GlcNAc
# Procedure, shortened: as §1
# [22] = target: Neu5Ac(a2-6)Gal(b1-4)GlcNAc(b1-2)Man(a1-3)[Neu5Ac(a2-3)Gal(b1-4)GlcNAc(b1-2)Man(a1-6)]Man(b1-4)GlcNAc(b1-4)GlcNAc
# Procedure, shortened: as §1
# [23] = target: Neu5Ac(a2-6)Gal(b1-4)GlcNAc(b1-2)Man(a1-6)[GlcNAc(b1-2)Man(a1-3)]Man(b1-4)GlcNAc(b1-4)GlcNAc
# Procedure, shortened: as §1
# [24] = target: Neu5Ac(a2-8)Neu5Ac(a2-3)Gal(b1-4)Glc
# Procedure, shortened: as §1
# [25] = target: Neu5Gc(a2-3)Gal(b1-3)GlcNAc
# Procedure, shortened: as §1
# [26] = target: Neu5Gc(a2-3)Gal(b1-4)GlcNAc
# Procedure, shortened: as §1
# [27] = target: Neu5Gc(a2-8)Neu5Gc(a2-6)Gal(b1-4)GlcNAc
# Procedure, shortened: as §1
binder,measurement,setting,value
B1,glycan array binding signal (z-score),[1],6.15
same,glycan array binding signal (z-score),[2],4.24
same,glycan array binding signal (z-score),[3],7.22
same,glycan array binding signal (z-score),[4],7.34
same,glycan array binding signal (z-score),[5],7.63
same,glycan array binding signal (z-score),[6],4.18
same,glycan array binding signal (z-score),[7],4.33
same,glycan array binding signal (z-score),[8],2.11
same,glycan array binding signal (z-score),[9],0.414
same,glycan array binding signal (z-score),[10],0.578
same,glycan array binding signal (z-score),GlcNAc(b1-6)GalNAc,0.967
same,glycan array binding signal (z-score),[11],-0.276
same,glycan array binding signal (z-score),[12],0.074
same,glycan array binding signal (z-score),[13],-0.248
same,glycan array binding signal (z-score),[14],-0.304
same,glycan array binding signal (z-score),[15],0.351
same,glycan array binding signal (z-score),[16],-0.271
same,glycan array binding signal (z-score),[17],-0.271
same,glycan array binding signal (z-score),[18],-0.293
same,glycan array binding signal (z-score),[19],-0.239
same,glycan array binding signal (z-score),[20],-0.302
same,glycan array binding signal (z-score),[21],-0.293
same,glycan array binding signal (z-score),[22],-0.271
same,glycan array binding signal (z-score),[23],2.77
same,glycan array binding signal (z-score),[24],-0.301
same,glycan array binding signal (z-score),[25],-0.301
same,glycan array binding signal (z-score),[26],-0.299
same,glycan array binding signal (z-score),[27],-0.273

# Reference: the supplement of paper PMC8728848
